# Out of some 67,000 compounds screened, about 300 (0.45%) showed an effect of 50% or more. Only a selection was taken, and strong results are over-represented in it overall.
# Molecular target: Polyketide synthase Pks13 (Mycobacterium tuberculosis (strain ATCC 25618 / H37Rv)) (UniProt I6X8D2)
# Assay: Mycobacterium tuberculosis Polyketide synthase 13 Thioesterase (PKS13)
# Format: functional
# Set-up: scale not given: in the data most compounds retested in dose-response had high values
# Conditions: 30 µM
# Sequence of Polyketide synthase Pks13 (Mycobacterium tuberculosis (strain ATCC 25618 / H37Rv)) (I6X8D2 whole entry): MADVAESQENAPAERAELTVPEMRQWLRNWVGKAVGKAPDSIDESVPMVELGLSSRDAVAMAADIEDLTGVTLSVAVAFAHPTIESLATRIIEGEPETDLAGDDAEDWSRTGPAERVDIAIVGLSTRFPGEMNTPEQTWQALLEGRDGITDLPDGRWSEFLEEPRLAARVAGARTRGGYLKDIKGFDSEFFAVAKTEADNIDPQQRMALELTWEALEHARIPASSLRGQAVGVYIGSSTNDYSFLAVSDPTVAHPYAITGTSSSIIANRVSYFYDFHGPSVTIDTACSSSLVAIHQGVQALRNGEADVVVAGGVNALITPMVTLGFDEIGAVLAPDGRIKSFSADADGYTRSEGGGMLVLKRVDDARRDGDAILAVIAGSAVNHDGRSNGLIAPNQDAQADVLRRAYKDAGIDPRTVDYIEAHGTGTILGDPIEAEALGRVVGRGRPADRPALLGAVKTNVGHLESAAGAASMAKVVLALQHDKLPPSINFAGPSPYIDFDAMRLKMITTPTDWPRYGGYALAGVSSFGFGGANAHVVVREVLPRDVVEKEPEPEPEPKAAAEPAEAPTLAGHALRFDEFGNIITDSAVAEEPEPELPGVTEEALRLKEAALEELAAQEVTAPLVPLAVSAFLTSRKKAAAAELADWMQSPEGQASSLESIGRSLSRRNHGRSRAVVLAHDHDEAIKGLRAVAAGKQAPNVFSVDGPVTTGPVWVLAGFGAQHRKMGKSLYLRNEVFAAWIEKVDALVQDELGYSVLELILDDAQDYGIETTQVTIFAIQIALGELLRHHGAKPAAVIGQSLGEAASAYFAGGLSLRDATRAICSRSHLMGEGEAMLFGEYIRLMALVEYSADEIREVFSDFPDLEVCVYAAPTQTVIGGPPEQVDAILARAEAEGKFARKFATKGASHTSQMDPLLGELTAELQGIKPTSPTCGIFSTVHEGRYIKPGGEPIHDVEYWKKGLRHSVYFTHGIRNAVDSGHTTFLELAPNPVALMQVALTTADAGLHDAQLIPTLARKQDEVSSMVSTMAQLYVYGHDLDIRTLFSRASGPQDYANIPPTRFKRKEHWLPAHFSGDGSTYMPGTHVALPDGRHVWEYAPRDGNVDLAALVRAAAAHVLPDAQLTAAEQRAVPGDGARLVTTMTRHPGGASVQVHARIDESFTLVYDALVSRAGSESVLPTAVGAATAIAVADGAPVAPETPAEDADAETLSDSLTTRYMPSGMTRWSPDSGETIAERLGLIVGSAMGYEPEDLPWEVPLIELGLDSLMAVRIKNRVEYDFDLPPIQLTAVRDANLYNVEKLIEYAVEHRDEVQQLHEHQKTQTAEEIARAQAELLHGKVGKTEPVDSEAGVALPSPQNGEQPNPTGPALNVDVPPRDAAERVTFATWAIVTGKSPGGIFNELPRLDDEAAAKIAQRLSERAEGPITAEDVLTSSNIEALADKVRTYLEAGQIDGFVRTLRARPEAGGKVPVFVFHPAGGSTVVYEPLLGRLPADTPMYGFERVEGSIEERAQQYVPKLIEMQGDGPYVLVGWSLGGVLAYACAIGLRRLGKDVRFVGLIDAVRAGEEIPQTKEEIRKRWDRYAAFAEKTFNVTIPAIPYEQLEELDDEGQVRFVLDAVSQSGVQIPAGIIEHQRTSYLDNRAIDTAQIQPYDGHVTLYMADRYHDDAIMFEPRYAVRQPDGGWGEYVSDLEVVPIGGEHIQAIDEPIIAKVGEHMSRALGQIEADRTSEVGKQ
row,Structure (SMILES),Percent Effect [%]
1,O=C(Nc1cnccn1)[C@H]1CO[C@H]2CCN(c3ncc(F)cn3)C[C@H]2C1,-40.3
2,CCc1ccc(NC(=O)N2C[C@H]3C[C@H](C(=O)N4CCCC4)[C@@H](C2)O3)cc1,-33.7
3,CN1CCN(C(=O)N2C[C@H]3CC[C@@H]2CN(Cc2ccccc2)C3)CC1,7.3
4,CC(NC(=O)CN(C)S(C)(=O)=O)c1nnc2n1CCCCC2 (stereo not drawn),76.2
5,O=C(CSc1ccccn1)N1C[C@H]2CC[C@@H]1CN(Cc1cscn1)C2,-9.36
6,CNCc1nc(-c2ccc3c(c2)OCO3)c[nH]1,0.694
7,CNCc1cn(C[C@H]2C[C@@H]3CCN2C[C@@H]3C(=O)NC2CCCCC2)nn1,-24.7
8,O=C(COCc1ccccc1Cl)N1CCN(c2cnccn2)CC1,25.8
9,N#Cc1cc(C#N)c(SCCC(=O)Nc2ccc(F)cc2)nc1N,-20.2
10,CNC(=O)c1cc2c(nc1NCC1CC1)CCN(S(=O)(=O)C1CC1)CC2,-32.9
11,CS(=O)(=O)NCc1cc(-c2cc(F)cc(F)c2)nc(N2CCOCC2)n1,22.5
12,CN(C)S(=O)(=O)N1C[C@@H]2CC[C@H](C1)N(C/C=C/c1ccc(F)cc1)C2,-0.937
13,COc1cccc(-c2cc(NCCN(C)C)nc3[nH]ccc23)n1,7.82
14,O=C(CC[C@@H]1CCCN2CCCC[C@H]12)NCCc1nc(O)cc(O)n1,-3.34
15,CC(C)N1Cc2cccc(NCC(=O)N(C)C3CCCCC3)c2C1,81.9
16,CNC(=O)[C@H]1C[C@@H]2CN(Cc3csc(C)n3)C[C@@H]2N1S(C)(=O)=O,-33.5
17,COc1cccc(-c2noc(-c3ccc(NCCCO)nc3)n2)c1OC,40.8
18,O=C(c1cc(-c2ccco2)nc2c(Cl)cccc12)N1C[C@H]2CNC[C@H]2C1,-42.7
19,Cc1cc(C(=O)N2C[C@@H]3COC[C@]3(c3nnc(C4CC4)o3)C2)on1,-7.03
20,CCN1C[C@H]2CCN(C(=O)NC3CCCC3)CC[C@H]2S1(=O)=O,-17.8
21,COc1ccccc1N1CCC(CNCc2ccc(C#N)cc2)C1 (stereo not drawn),-12.2
22,N#Cc1cccc(N2CCC(CO)(CCCc3ccccc3)CC2)n1,67.6
23,O=C(c1ccco1)N1CCO[C@@H]2CN(c3ccccn3)CC[C@@H]2C1,52.6
24,CCS(=O)(=O)N1C[C@H]2CC[C@@]3(N=C(C)N(CC(C)C)C3=O)[C@H]2C1,-10.2
25,CCNC(=O)NCCCn1nc2ccccn2c1=O,0.265
26,COCCN1CC(=O)N2CC[C@@H](O)C[C@H]2C1=O,7.83
27,O=C(N1CCOCC1)[C@@]12CCO[C@@H]1CCN(CCN1CCCCC1)C2,-23.6

row,Structure (SMILES),Percent Effect [%]
1,CNC(=O)[C@H]1C[C@@H]2CN(C(=O)c3ccccn3)C[C@@H]2N1S(C)(=O)=O,-6.49
2,O=C(NCc1ccco1)[C@H]1C[C@H]2OCC[C@H]2N(S(=O)(=O)C2CC2)C1,-7.99
3,CC(=O)NC1CCCN(C(=O)NCc2ccc(-c3ccn[nH]3)cc2)C1 (stereo not drawn),-5.89
4,Cn1nc(C2CCCN2)c2c(C(=O)NCC(F)(F)F)cc(C3CC3)nc21 (stereo not drawn),119
5,CN1CCO[C@H]2CN(S(=O)(=O)c3ccc(C#N)cc3)C[C@H]21,-7.61
6,Cc1cnc(N2CCCC3(COCCN(c4nccs4)C3)C2)nc1 (stereo not drawn),-20.9
7,Cn1cccc1C(=O)N1C[C@H]2CC[C@@H]1CN(Cc1cscn1)C2,-21.5
8,O=C1N(CC2CC2)CCC12CCN(c1ncccn1)CC2,2.59
9,O=C1N(C2CCCCC2)C[C@H]2CN(C3CCC3)CCN12,5.32
10,Cc1ccc(Cl)cc1NC(=O)C1CC(=O)N(Cc2ccccn2)C1 (stereo not drawn),-5.88
11,Cc1ccc(N2CC[C@H]3C[C@H](C(=O)NCc4ccco4)O[C@@H]3C2)cc1,-20.4
12,CC(C)(C)C(=O)N1CCC(n2nc(-c3ccco3)ccc2=O)CC1,125
13,CN(C)C(=O)N1C[C@@H]2CC[C@H](C1)N(C(=O)CCCn1cncn1)C2,-5.92
14,CC(NC(=O)N1CCC(CC(N)=O)CC1)c1csc2ccccc12 (stereo not drawn),-11.9
15,CC1CCc2nc(O)c(C(=O)NCCCN3CCN(C)CC3)cc2C1 (stereo not drawn),82.6
16,c1cnc(N2CCC3(CCCN(CC4CCCCC4)C3)C2)cn1 (stereo not drawn),66.6
17,CN1CC2(CCCN(Cc3nnc(-c4ccco4)o3)CC2)OC1=O (stereo not drawn),62.4
18,COc1ccccc1N1CCC(CNS(=O)(=O)c2cccs2)C1 (stereo not drawn),80.9
19,Cc1cccc(CNc2cncc(-n3cccn3)n2)c1,-60.2
20,Cc1cccc(COc2ccc(NC(=O)C(C)NC(N)=O)c(C)c2)c1 (stereo not drawn),53
21,CC(C)c1cc(N2CCC[C@H](N)C2)n2nccc2n1,-7.75
22,O=c1[nH]c(NC2CCCC2)nc2nccc(-c3cccs3)c12,72.5
23,O[C@]12CCNC[C@H]1CN(c1nccc3ccccc13)CC2,-2.31
24,CC(C)c1ncc2c(n1)CN(CC1CCCCO1)CC2 (stereo not drawn),-18.6
25,CN(C)S(=O)(=O)N1C[C@H]2CCC[C@@]2(COCc2cccnc2)C1,-34
26,Cc1cnc(N2CCN3C[C@H](OCc4ccccn4)C[C@H]3C2)nc1,-24.2
